Records with an inconclusive call do not appear. The source made the active and inactive calls. Unless noted, calls follow the shape of the dose curve; as a rule, active = well fitted curve in the direction sought with a large enough effect in the repeat runs; inconclusive = weak or mixed curves; inactive = no such curve, though single readings can be large; an effect the other way counts as inactive or inconclusive.
Assays:
[1] = qHTS assay to identify small molecule agonists of the NFkB signaling pathway - cell viability counter screen (AID 1159515; calls by dose curve; also: series mostly up to about 61 µM; % is scaled to controls: 0 for no effect and ±100 for the full control effect; nearly all actives have a fitted effect of over 55% in size)
Outline: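 Viability in NFkB-bla ME-180 cells was measured by CellTiter-Glo luminescence, 30 min room temperature, in wells already treated 5 hr with compounds and read for reporter FRET.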

[2] = qHTS assay to identify small molecule agonists of the endoplasmic reticulum stress response signaling pathway (AID 1159516; active = well fitted activation curve with a large enough effect in the signal ratio in the repeat runs, not every such curve was filed as active; the % refers to the signal ratio; also: % is scaled to controls: 0 for no effect and ±100 for the full control effect)
Outline: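 ER stress element reporter (bla) in HeLa. 1,500 cells/well, overnight attachment; 5 hr compound; 2 hr RT substrate; dual-emission fluorescence.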

[3] = qHTS assay to identify small molecule agonists of the endoplasmic reticulum stress response signaling pathway - cell viability counter screen (AID 1159517; calls by dose curve;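 also: HeLa cells carrying an ER stress response element beta-lactamase reporter; series mostly up to about 61 µM; % is scaled to controls: 0 for no effect and ±100 for the full control effect; nearly all actives have a fitted effect of over 50% in size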)
Outline: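 CellTiter-Glo was added to wells already read for beta-lactamase FRET, and luminescence was recorded 30 min later. Cells: ESRE-bla HeLa, 1,500 per well, compound exposure 5 hr at 37 C.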

[4] = molecular target: Nuclear receptor ROR-gamma (Homo sapiens) (UniProt P51449); assay: qHTS assay to identify small molecule antagonists of the retinoid-related orphan receptor gamma (ROR-gamma) signaling pathway (AID 1159521;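 also: CHO cells with doxycycline inducible ROR-gamma driving an RORE luciferase reporter; top concentration of the series differs between compounds; % is scaled to controls: 0 for no effect and ±100 for the full control effect; nearly all actives have a fitted effect of over 50% in size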)
Outline: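 Test compounds were applied to Tet-on RORγ CHO cells 2 h ahead of doxycycline hyclate (1 uM final). Luciferase reporter activity was quantified by luminescence after 16 h at 37 C and 5% CO2.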

[5] = qHTS assay to identify small molecule agonists of the AP-1 signaling pathway - cell viability counter screen (AID 1159525; calls by dose curve; also: nearly all actives have a fitted effect of over 55% in size)
Outline: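 ME-180 AP-1-bla, 2500 cells/well, Opti-MEM + 0.5% dialyzed FBS; overnight 37 °C; cpd 15-pt titration, 5 h 37 °C; CellTiter-Glo 30 min RT; luminescence read; normalised to TOAB and DMSO controls.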

[6] = qHTS assay to identify small molecule agonists of the AP-1 signaling pathway (AID 1159526; calls by dose curve; also: % is scaled to controls: 0 for no effect and ±100 for the full control effect)
[7] = molecular target: Retinoic acid receptor RXR-alpha (Homo sapiens) (UniProt P19793); assay: qHTS assay to identify small molecule agonists of the RXR signaling pathway (AID 1159527; calls by dose curve; also: % is scaled to controls: 0 for no effect and ±100 for the full control effect; nearly all actives have a fitted effect of over 35% in size)
Chain of Retinoic acid receptor RXR-alpha (Homo sapiens) (P19793 whole entry, looked up): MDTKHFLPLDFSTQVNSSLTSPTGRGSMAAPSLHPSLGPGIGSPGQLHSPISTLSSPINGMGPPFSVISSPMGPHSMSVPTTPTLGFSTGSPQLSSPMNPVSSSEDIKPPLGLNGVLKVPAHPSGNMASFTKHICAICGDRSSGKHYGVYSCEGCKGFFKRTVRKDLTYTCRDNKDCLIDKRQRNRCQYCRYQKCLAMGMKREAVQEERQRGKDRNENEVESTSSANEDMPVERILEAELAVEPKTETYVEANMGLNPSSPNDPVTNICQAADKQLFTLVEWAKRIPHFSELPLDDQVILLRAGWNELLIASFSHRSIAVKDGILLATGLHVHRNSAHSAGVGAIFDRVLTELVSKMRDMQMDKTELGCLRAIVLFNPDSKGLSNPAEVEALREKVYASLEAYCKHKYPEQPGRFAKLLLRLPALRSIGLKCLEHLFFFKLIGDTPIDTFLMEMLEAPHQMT
Outline: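 Using 9-cis retinoic acid as the reference agonist, chemicals were tested in HEK 293T cells […] for 16 hr; substrate loading lasted 2 hr at room temperature.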

[8] = qHTS assay to identify small molecule agonists of the RXR signaling pathway - cell viability counter screen (AID 1159529); also: series mostly up to about 77 µM; % is scaled to controls: 0 for no effect and ±100 for the full control effect; nearly all actives have a fitted effect of over 50% in size
Outline: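 Compounds dissolved in DMSO were pinned onto HEK 293T cells carrying a beta-lactamase reporter under RXR-alpha control and incubated 16 hr. Cytotoxicity was then quantified by CellTiter-Glo luminescence.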

[9] = qHTS assay to identify small molecule antagonists of the retinoid acid receptor (RAR) signaling pathway - cell viability counter screen (AID 1159551); also: % is scaled to controls: 0 for no effect and ±100 for the full control effect; nearly all actives have a fitted effect of over 35% in size
Outline: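 Following overnight attachment, C3RL4 reporter cells received DMSO-dissolved compounds and then retinol (1 uM final). Six hours later at 37 C, ATP content was measured by CellTiter-Glo luminescence.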

[10] = qHTS assay to identify small molecule antagonists of the estrogen related receptor (ERR) signaling pathway from Tox21 library - cell viability counter screen (AID 1224834); also: % is scaled to controls: 0 for no effect and ±100 for the full control effect; nearly all actives have a fitted effect of over 30% in size
Outline: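 Viability readout (CellTiter-Fluor fluorescence, 30 min at 37 C) multiplexed with the ERR assay; cells treated 17.5 h at 37 C with compounds delivered in DMSO.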

[11] = qHTS assay to identify small molecule antagonists of the vitamin D receptor (VDR) signaling pathway - cell viability counter screen (AID 743225); also: % is scaled to controls: 0 for no effect and ±100 for the full control effect; nearly all actives have a fitted effect of over 50% in size
Outline: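 Compounds were pinned onto VDR-bla HEK 293T cells together with 1-alpha,25-dihydroxyvitamin D3 at 3 nM final. After 16 h at 37C and 5% CO2 plus the reporter readout, cell viability was measured by CellTiter-Glo luminescence (30 min, room temperature).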

[12] = qHTS assay to identify small molecule antagonists of the retinoid-related orphan receptor gamma (ROR-gamma) signaling pathway - cell viability counter screen (AID 1159520)
Outline: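 Tet-on ROR gamma CHO cells (1,000/well) were plated 4 hr, given compounds in DMSO for 2 hr at 37 C, then induced with 1 uM final doxycycline for 16 hr. Viability was read as ATP by CellTiter-Glo luminescence after 30 min.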

[13] = qHTS assay to identify small molecule antagonists of the retinoic acid receptor (RAR) signaling pathway (AID 1159552)
Outline: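 Test chemicals and DMSO controls were pin-transferred onto C3RL4 cells a day after seeding; retinol (1 uM final) followed at once. Luminescent reporter output was quantified after 6 hr of co-incubation and 30 min with detection reagent.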

[14] = qHTS assay to identify small molecule antagonists of the estrogen related receptor (ERR) signaling pathway - cell viability counter screen (AID 1224818);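 also: series mostly up to about 46 µM; viability measured after 17.5 h of compound exposure; % is scaled to controls: 0 for no effect and ±100 for the full control effect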
Outline: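 Here, ERR cells are plated at 2,000 cells per well, allowed 6 h to attach, and treated with compounds in DMSO for 17.5 h at 37 C. CellTiter-Fluor is then added and fluorescence read after 30 min.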

[15] = qHTS assay to identify small molecule antagonists of the estrogen related receptor signaling pathway with the pleiotropic PPARgamma coactivator (PGC) cell viability counter screen (AID 1224822;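 also: series mostly up to about 46 µM; viability read after 17.5 h compound exposure; % is scaled to controls: 0 for no effect and ±100 for the full control effect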)
Outline: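 qHTS format, DMSO compound stocks pin-transferred onto PGC/ERR cells 6 h after plating; 17.5 h exposure at 37 C, then CellTiter-Fluor fluorescence.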

[16] = qHTS assay to identify small molecule agonists of the retinoic acid receptor (RAR) signaling pathway (AID 1159553); also: % is scaled to controls: 0 for no effect and ±100 for the full control effect
Outline: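 Cell line C3RL4, RARE luciferase reporter. Treatment: compounds in DMSO, 6 hr, 37 C, 5% CO2, after overnight plating. Detection: luminescence, 30 min RT after reagent.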

CC(=O)NC(=O)c1ccccc1O
inactive: outcome [1] | outcome [2] | outcome [3] | Potency [4] | outcome [5] | outcome [6] | Potency [7] | Potency [8] | outcome [9] | Potency [10]

CCC(C(=O)NC(=O)NC(C)=O)c1ccccc1 (configuration not stated)
inactive: outcome [11] | outcome [1] | outcome [2] | outcome [3] | outcome [6] | Potency [8] | outcome [9] | Potency [10]

CN1CCN(c2cc3c(nn2)Oc2ccccc2N3C)CC1
inactive: outcome [1] | outcome [2] | outcome [3] | activity, negative = cytotoxicity [12] 0.179% [at 19 µM] | activation [6] 0.803% [at 15.8 µM] | activation [7] 10.7% [at 15.8 µM] | activity change, negative = cytotoxicity [8] 1.18% [at 15.8 µM] | activity change, negative = cytotoxicity [9] 0.0499% [at 19 µM] | activity, negative = inhibition [13] 162% [at 19 µM] | viability change, negative = cytotoxic [10] 4.08% [at 19 µM]

CCOC(=O)c1cnc2c(cnn2CC)c1NN=C(C)C
inactive: outcome [11] | outcome [1] | outcome [2] | outcome [3] | Potency [4] | outcome [5] | outcome [6] | Potency [7] | Potency [8] | outcome [9] | outcome [14] | outcome [15] | Potency [10]

O=S(=O)(O)c1cccc2c(S(=O)(=O)O)cccc12
inactive: outcome [11] | outcome [1] | outcome [2] | outcome [3] | Potency [4] | outcome [5] | outcome [6] | Potency [7] | Potency [8] | outcome [9] | Potency [10]

CCOc1ccc2nc(S(N)(=O)=O)sc2c1
inactive: outcome [11] | outcome [1] | outcome [2] | outcome [3] | Potency [4] | outcome [5] | outcome [6] | Potency [7] | Potency [8] | outcome [9] | Potency [10]

CCOc1ccccc1OCC
inactive: outcome [1] | outcome [2] | outcome [3] | Potency [4] | outcome [6] | Potency [7] | Potency [8] | outcome [9] | Potency [10]

CN1C(C)(C)CC(O)CC1(C)C
inactive: outcome [1] | outcome [2] | outcome [3] | Potency [4] | outcome [5] | outcome [6] | Potency [7] | Potency [8] | outcome [9] | Potency [10]

Cc1ccnc(NS(=O)(=O)c2ccc(N)cc2)n1
inactive: outcome [11] | outcome [1] | outcome [2] | outcome [3] | Potency [4] | outcome [5] | outcome [6] | Potency [7] | Potency [8] | outcome [9] | Potency [10]

Nc1ccn([C@@H]2O[C@H](CO)[C@@H](O)C2O)c(=O)n1 (some centres not stated)
inactive: outcome [11] | outcome [1] | outcome [2] | outcome [3] | outcome [5] | outcome [6] | Potency [7] | Potency [8] | outcome [9] | Potency [16] | Potency [10]

CCOC(=O)COC(=O)c1ccccc1C(=O)OCC
inactive: outcome [11] | outcome [1] | outcome [2] | outcome [3] | Potency [4] | outcome [5] | outcome [6] | Potency [8] | outcome [9] | Potency [10]

Cc1onc(-c2c(Cl)cccc2Cl)c1C(=O)Cl
inactive: outcome [11] | outcome [1] | outcome [2] | outcome [3] | Potency [4] | outcome [5] | outcome [6] | Potency [8] | outcome [9] | Potency [10]

CCCn1cc[n+](C)c1C
inactive: outcome [1] | outcome [2] | outcome [3] | Potency [4] | outcome [5] | outcome [6] | Potency [7] | Potency [8] | outcome [9]

O=C(O)CC(C(=O)O)S(=O)(=O)O (configuration not stated)
inactive: outcome [11] | outcome [1] | outcome [2] | outcome [3] | Potency [4] | outcome [5] | outcome [6] | Potency [7] | Potency [8] | outcome [9] | Potency [13] | Potency [10]

CC(C)COC(=O)c1ccc(N)cc1
inactive: outcome [11] | outcome [1] | outcome [2] | outcome [3] | Potency [4] | outcome [5] | outcome [6] | Potency [7] | Potency [8] | outcome [9] | Potency [13] | Potency [10]

CC(C)c1ccc2ncccc2c1
inactive: outcome [1] | outcome [2] | outcome [3] | outcome [12] | outcome [6] | Potency [7] | Potency [8] | outcome [9] | Potency [13] | Potency [10]

c1ccc(CCc2ccccc2)cc1
inactive: outcome [11] | outcome [2] | outcome [3] | outcome [12] | Potency [4] | outcome [5] | outcome [6] | Potency [7] | Potency [8] | outcome [9] | Potency [13] | Potency [10]

CC1=NN(c2cccc(S(=O)(=O)O)c2)C(=O)C1
inactive: outcome [1] | outcome [2] | outcome [3] | Potency [4] | outcome [6] | Potency [7] | Potency [8] | outcome [9] | Potency [10]

O=S(=O)(O)c1cc(O)c(O)c(S(=O)(=O)O)c1
inactive: outcome [1] | outcome [2] | outcome [3] | Potency [4] | outcome [5] | outcome [6] | Potency [8] | outcome [9] | Potency [10]

CC(C)(C)c1ccc(-c2ccc(C(C)(C)C)cc2)cc1
inactive: outcome [11] | outcome [1] | outcome [2] | outcome [3] | Potency [4] | outcome [5] | outcome [6] | Potency [7] | Potency [8] | outcome [9] | Potency [13] | Potency [10]

CC(COc1ccccc1)NN (configuration not stated)
inactive: outcome [1] | outcome [2] | outcome [3] | Potency [4] | outcome [5] | outcome [6] | Potency [7] | Potency [8] | outcome [9]

[K+]
inactive: outcome [1] | outcome [2] | outcome [3] | Potency [4] | outcome [5] | outcome [6] | Potency [8] | outcome [9] | Potency [10]

Source: PubChem BioAssay (Tox21)
